# HT1080 IDH1KD tx: HT-1080 IDH1 knockdown cell toxicity (counter line); AID 686971; hit rate 2% among 360,000; HT-1080 IDH1 knockdown viability, ATP luminescence, 48 h; Potency, µM (highest dose often 46.1 µM), inactives show at the top dose activity, negative = toxicity, most hits filed as cytotoxic;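 further: 0% = DMSO wells and -100% = cell-free medium wells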
#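 In this qHTS, HT-1080 cells depleted of IDH1 are exposed for 48 h at 37 °C to compound titrations. Toxicity is scored from CellTiter-Glo luminescence, with DMSO as full viability and medium alone as none.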
# KB-V1 MDR tox: KB-V1 MDR subline cytotoxicity; KB-V1 MDR cells viability, CellTiter-Glo, 72 h; Potency, µM (series often up to 46.1 µM), usual class: cytotoxic; hit rate 3.4% among 400,000; AID 1347076; further: on the % scale 0 is the no-effect control and ±100 the full control effect; nearly all actives have a fitted effect of over 60% in size
#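 Cells of the MDR subline KB-V1 are plated, dosed with compound at multiple concentrations, and incubated 72 h at 37 degrees C; CellTiter-Glo is then added and luminescence read after 10 min.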
# SW480 rerep: induces DNA re-replication in SW480 colon adenocarcinoma cells | SW480 DNA re-replication, Hoechst DNA content imaging, 48 h | Potency, µM (highest dose often 46.1 µM), for inactives: at the highest dose re-replication activation, actives largely listed as activators | hit rate 1.8% among 340,000 | AID 624297; further: % of control where 0% means no effect; nearly all actives have a fitted effect of over 55% in size
#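 Image-based read-out: total Hoechst fluorescence of nuclei (405 nm excitation, 500-530 nm emission), with hits raising the fraction of high-intensity nuclei. SW480 colon cells incubated 48 hr with compounds at 37 C.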
# HT1080NT lethal: kills 2HG-producing HT-1080-NT fibrosarcoma cells | HT-1080-NT fibrosarcoma viability, CellTiter-Glo ATP luminescence, 48 h | Potency, µM (top dose mostly 46.1 µM), without a hit: at the top dose activity, negative = less viability, hits mostly cytotoxic | hit rate 1.6% among 360,000 | AID 686970;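 further: NT is the 2HG producing partner of a matched IDH1 knockdown line; 0% = DMSO-treated cells and -100% = media-only wells without cells; nearly all actives have a fitted effect of over 55% in size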
#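 HT-1080-NT; 750 cells/well; 5% FBS RPMI; 48 h compound, 37 degrees C; CellTiter-Glo luminescence; curve fitting and curve-class assignment.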
# KB-3-1 cytotox: kills parental KB-3-1 adenocarcinoma cells | KB-3-1 viability, CellTiter-Glo ATP luminescence, 72 h | hit rate 1.4% among 400,000 | Potency, µM (top dose mostly 46.1 µM), most hits filed as cytotoxic; further: on the % scale 0 is the no-effect control and ±100 the full control effect; nearly all actives have a fitted effect of over 60% in size
#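 Cytotoxicity measured as CellTiter-Glo luminescence after 72 h at 37 C. Compound titrations were pinned onto drug-naive KB-3-1 parental adenocarcinoma cells grown in DMEM with 10% FBS, and normalized data fitted to concentration-response curves.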
# MCF10A rereplic: induces DNA re-replication in MCF 10a normal breast cells. MCF 10A DNA re-replication, Hoechst nuclear intensity, 48 h. Potency, µM (series often up to 46.1 µM), inactives show top-dose activity, positive = re-replication, hits mostly activators. hit rate 2.9% among 350,000. AID 624296; further: % of control where 0% means no effect; nearly all actives have a fitted effect of over 50% in size
# * = called active by the depositor; i = inactive; ? = inconclusive; / = not tested or not shown. The list is not random: actives were taken first. Their share in the collection is about 7.9%. The call rests on the fitted dose curve; in most records, active means well fitted curve in the direction sought with a large enough effect; inconclusive means small, poorly fitted or top-dose-only effect, or another doubt; inactive means no such curve, though single readings can be large; an effect the other way counts as inactive or inconclusive. Potency means the concentration at half of the fitted maximal effect.
SMILES,HT1080 IDH1KD tx,KB-V1 MDR tox,SW480 rerep,HT1080NT lethal,KB-3-1 cytotox,MCF10A rereplic
Cc1ccc(CSCc2nc3ccccc3[nH]2)cc1,?,i,?,-0.9%,i,16.4µM*
Cc1ccccc1N1CCN(c2ncnc3c2cnn3Cc2ccc(Cl)cc2)CC1,-12.1%,?,16.9%,-5.2%,18.4µM*,3.5%
Cc1sc2nc(C)n(/N=C/N(C)C)c(=O)c2c1C,24.9%,i,14.6µM*,-6.2%,i,0.3%
CCOc1ccc(CC(=O)Nc2ccc(NC(=O)c3ccco3)cc2)cc1OCC,11.6µM*,?,2.9%,-23.7%,i,9.3%
Cc1ccc(-c2nc3cc(C)ccc3o2)cc1,1.7%,i,-0.6%,3.4%,i,1.9%
O=C(/C=C/c1ccc2c(c1)OCO2)NCCS(=O)(=O)N1CCN(c2ccccc2)CC1,7.31µM*,i,/,?,?,/
Cc1ccc(S(=O)(=O)NN=C(c2ccccc2)c2cccs2)cc1,-13.3%,i,/,-15.8%,i,/
CCOC(=O)c1c(-c2ccc(-c3ccccc3)cc2)csc1NC(=O)C1C2CCC(O2)C1C(=O)O (stereo unspecified),?,i,-0.9%,?,i,9.2µM*
CCCCn1c(=N)n(CCOc2ccc(C)cc2)c2ccccc21,?,?,18.4µM*,?,?,?
C=CCn1c(-c2cc(OC)c(OC)c(OC)c2)n[nH]c1=S,?,?,-3.6%,6.6%,i,-18.2%
O=C(NCCc1ccccc1)c1ccc(NC(=O)c2cccnc2)cc1,?,i,-1.4%,?,i,-2.8%
Oc1c(/C=C/C=C/C=Nc2ccccc2)sc(=S)n1Cc1ccccc1,9.9%,i,-11.7%,9.4%,i,?
CCc1noc(C)c1C(=O)Nc1nc(-c2ccc(OC)cc2OC)cs1,-2.0%,i,-715.2%,-16.6%,i,7.8%
O=C(CN1CCN(S(=O)(=O)c2ccc(Cl)cc2)CC1)c1ccc(O)c(O)c1,0.0%,i,?,-7.4%,i,7.5%
Cc1cccc(Cn2c(COc3ccc(Cl)cc3)nc3ccccc32)c1,/,i,/,/,i,/
OC[C@@H]1[C@@H](c2ccc(Cl)cc2)C(c2ccc(F)cc2)=NN1c1ccccc1,?,i,4.11µM*,?,i,1.84µM*
Cc1ccc(S(=O)(=O)NCCC(=O)NC2CCCCCC2)cc1C,2.1%,18.4µM*,-2.1%,1.8%,i,-0.2%
Cc1ccc(C(=O)N/N=C\C2CC=CCC2)cc1[N+](=O)[O-] (stereo unspecified),?,?,1.6%,-25.0%,i,-14.5%
O=C(NCc1ccccc1F)Nc1nnc([C@H]2C[C@H](O)[C@@H](CO)O2)s1,1.6%,i,/,-28.3%,i,/
COc1ccc2nc3cc(Cl)ccc3c(C#N)c2c1,8.9%,i,20.6µM*,8.3%,i,25.0%
CCOc1ccc(-c2cc(C(=O)Nc3ccc(C)c(NS(C)(=O)=O)c3)[nH]n2)c(C)c1,?,?,/,-26.8%,i,/
N#Cc1cccc(NC(=O)CSc2ccc3c4c(cccc24)C(=O)c2ccccc2-3)c1,6.6%,20.6µM*,?,5.0%,?,7.31µM*
CCCCOC(=O)NC1CCS(=O)(=O)C1 (stereo unspecified),24.0%,i,-6.6%,13.4%,i,-1.0%
CN1CCN(CCCNc2nc3ccccc3c3nc(-c4ccccc4)nn23)CC1,24.5%,i,?,11.0%,i,?
CCc1c(C)c2ccc3c(c2oc1=O)CN(Cc1ccccc1)CO3,/,?,/,/,i,/
SMILES,HT1080 IDH1KD tx,KB-V1 MDR tox,SW480 rerep,HT1080NT lethal,KB-3-1 cytotox,MCF10A rereplic
CN1CCc2nc3sc(C(=O)NCc4ccccc4)c(N)c3cc2C1,?,i,-0.9%,-3.7%,i,18.4µM*
CC(C1SC(=S)NC1=O)C1SC(=S)NC1=O (stereo unspecified),-2.8%,i,/,-4.9%,i,/
Cc1ccc(NC(=O)CN2CCN(C3CCCCC3)C(=O)C2=O)cc1C,/,i,/,/,i,/
CCOC(=O)c1cnc2ccc(OC)cc2c1NCc1ccccc1,-3.6%,3.66µM*,-6.5%,-0.1%,i,11.1%
COc1ccc(-c2ccc3c(c2)C2CC3CCN2)cc1 (stereo unspecified),0.8%,i,27.1%,3.5%,i,20.6µM*
O=C(NNc1ccc(O)cc1)c1ccc(Br)cc1,4.11µM*,i,-40.1%,?,i,?
Cc1ccc2nc(SCC(=O)N3CCC(C)CC3)nc(=O)n2c1,2.2%,18.4µM*,-10.6%,2.2%,i,-5.6%
CC(Cc1cccs1)NC(=S)Nc1ccc(Cl)c(Cl)c1 (stereo unspecified),-25.3%,i,16.7%,?,i,?
CCOC(=O)c1c(NC(=O)c2ccccc2Br)sc2c1CCc1ccccc1-2,1.3%,13µM*,16.4µM*,3.7%,i,?
COc1ccc(N(CC(C)C)S(=O)(=O)c2nnc(NC(=O)c3ccco3)s2)cc1,-27.6%,i,8.7%,-26.6%,i,12.3%
CN(C)CCNS(=O)(=O)c1ccc(N2CCN(c3ccc(F)cc3)CC2)c([N+](=O)[O-])c1,18.4µM*,?,?,?,?,?
COc1ccccc1N1CCN(CCCCOc2cccc3ccccc23)CC1,16.4µM*,i,4.5%,?,i,?
COc1ccc(S(=O)(=O)N2CCOCC2)cc1C(=O)N1CCCC1,0.0%,i,0.0%,5.6%,i,1.5%
Nc1nonc1-n1nnc(C(=O)N/N=C/c2ccccc2)c1CSc1ccccc1,-6.1%,i,?,-3.7%,i,?
Cc1[nH][nH]c(=O)c1C(c1c(C)[nH][nH]c1=O)c1cn(Cc2cccc3ccccc23)c2ccccc12,?,20.6µM*,?,?,?,?
O=C(NC(=S)N(CCc1ccccc1)CCc1ccccc1)c1ccco1,-16.3%,6.51µM*,?,-7.5%,?,14.3%
